Reference: PubChem BioAssay (NCI)
Compounds without any hit were thinned out: in the full panel of roughly 83,000, 20% have a hit.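 96-well plates, one dose, 48 hours. Percent growth reported; active if below 10.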 Unmarked numbers belong to inactive results. Active and inactive are the calls of the source.

Key:
Assay in all cases: NCI-60 one-dose screen, 48 h (100 = growth as untreated, 0 = no growth, -100 = all killed)
Conditions in all cases: 10 µM unless noted
T-47D breast = system: T-47D breast
BT-549 breast = system: BT-549 breast
MDA-MB-435 melanoma = system: MDA-MB-435 melanoma
SW-620 colon = system: SW-620 colon
MCF7 breast = system: MCF7 breast
HCT-116 colon = system: HCT-116 colon
HCC-2998 colon = system: HCC-2998 colon
KM12 colon = system: KM12 colon

Row | Structure (SMILES) | growth (T-47D breast) | growth (BT-549 breast) | growth (MDA-MB-435 melanoma) | growth (SW-620 colon) | growth (MCF7 breast) | growth (HCT-116 colon) | growth (HCC-2998 colon) | growth (KM12 colon)
1 | O=C1Nc2ccccc2/C1=C\c1c[nH]c2ccc(Br)cc12 | 26.6% | 116% | 69% | 93.7% | 29.5% | 85.8% | 71.6% | 12.9%
2 | CC1(C)[C@@H](O[C@@H]2OC[C@@H](O[C@@H]3O[C@H](CO)[C@@H](O)[C@H](O)[C@H]3O[C@@H]3OC[C@@H](O)[C@H](O)[C@H]3O)[C@H](O)[C@H]2O[C@@H]2O[C@H](CO)[C@@H](O)[C@H](O)[C@H]2O)CC[C@]2(C)[C@H]3CC[C@]45OC[C@@]6(CC[C@](C)(C=O)C[C@H]64)[C@H](O)C[C@@]5(C)[C@]3(C)CC[C@@H]12 | -55.7% (active) | -94% (active) | -83.8% (active) | -58.4% (active) | -59.6% (active) | -75.9% (active) | -82.1% (active) | -62% (active)
3 | O=C(NNC(=O)c1ccc(NC(=O)c2ccccn2)cc1)Nc1ccc2ccccc2c1 | 106% | 107% | 110% | 116% | 96% | 102% | 121% | 102%
4 | C=C1C(=O)O[C@H]2[C@H]1CC/C(Cn1cc(CCC)nn1)=C\CC[C@@]1(C)O[C@@H]21 | -40.1% (active) | 40.4% | 36.2% | -0.143% (active) | 11.1% | -55.7% (active) | 73.6% | 81.1%
5 | O=C(N/N=C\c1ccccc1S(=O)(=O)O)N/N=C/c1ccccc1S(=O)(=O)O | 102% | 118% | 105% | 91.9% | 93.4% | 106% | 104% | 94.1%
6 | O=S(=O)(NCCNc1nccc(-c2c(-c3ccc(F)c(O)c3)nc3sccn23)n1)c1ccc(F)cc1 | 35.9% | 49.5% | 4.98% (active) | 29.5% | 17.1% | 6.5% (active) | 41.8% | 25.7%
7 | Cc1ccc2c(=O)cc(C(=O)Nc3sc4c(c3C(=O)NCc3cccnc3)CCCC4)oc2c1C | 94% | 107% | 101% | 101% | 96.8% | 109% | 106% | 97.1%
8 | S=C(c1ccc2c(c1)OCO2)N1CCN(c2cccc(Cl)c2)CC1 | 11.6% | 52.4% | -37.7% (active) | 4.12% (active) | -0.55% (active) | 13.7% | -13.1% (active) | 12.6%
9 | CCSc1oc(C)nc1[P+](c1ccccc1)(c1ccccc1)c1ccccc1 | 14.6% | 12.4% | 25.3% | 32.9% | 13.7% | 14.4% | 29.5% | 8.25% (active)
10 | Cn1cc(-c2ccc(-c3cn(C)c4ccc(Cl)cc34)[nH]2)c2cc(Cl)ccc21 | -51.1% (active) | -83.7% (active) | 19.5% | -83.1% (active) | 18.8% | -85.5% (active) | -72.2% (active) | -33.5% (active)
11 | NS(=O)(=O)c1ccc(C(=O)NN2C(=O)c3c(Br)c(Br)c(Br)c(Br)c3C2=O)cc1 | 83.1% | 106% | 103% | 101% | 81.4% | 99.7% | 111% | 97.5%
12 | Cc1cccc2c1C[C@@]1(C2=O)C(c2ccc(C(C)(C)C)cc2)=NOS1=O (stereo not given in full) | 70.2% | 104% | 109% | 100% | 66.2% | 91.6% | 109% | 91.9%
13 | COc1cc(-c2nc3sccn3c2-c2ccnc(NCCNS(=O)(=O)c3ccc(Cl)cc3)n2)ccc1F | 1.61% (active) | 30.9% | 9.48% (active) | 50.6% | 17.7% | 20.9% | 66.5% | 17%
14 | COc1ccc(NC(=O)Nc2ccc(OCCCCCC(=O)NO)cc2)cc1 | 107% | 99.5% | 94% | 99.7% | 98.3% | 92.3% | 110% | 103%
15 | O=C1Nc2c(C(=O)O)cccc2/C1=N/c1n[nH]c(=S)s1 | 68.4% | 116% | 88.4% | 88.1% | 80.8% | 96.2% | 103% | 75.4%
16 | CC1(C)OB(O)c2cc(-c3nc4ccc5[nH]ncc5c4c4c3CCCC4)ccc21 | 34.9% | 74.9% | 48.8% | 59.4% | 44.1% | 22.7% | 82.9% | 38.7%
17 | COc1ccc(/C=C/C(=O)c2ccc(NC(=O)CSc3nc4c([nH]3)c(=O)n(C)c(=O)n4C)cc2)cc1OC | 76.9% | 59% | 88.5% | 96.2% | 40.7% | 59.3% | 75.9% | 72.3%
18 | C=Cc1cnc(Nc2ccc(OC)cc2)nc1NCCCNC(=O)C1CCC1 | 66.8% | 26.4% | 70.3% | 47.5% | 53.6% | 21.5% | 78.8% | 39.1%
19 | Cc1ccc(C(=O)c2ccc(CC(=O)N=Nc3c(O)[nH]c4ccc(Br)cc34)n2C)cc1 | 74.5% | 100% | 98.7% | 91.2% | 86.9% | 86% | 124% | 97.9%
20 | COc1cccc(NCc2nnc(Nc3ccc(Cl)cc3)c3ccccc23)c1 | -8.49% (active) | -12.2% (active) | -10.3% (active) | 11.9% | -1.96% (active) | -44.2% (active) | 2.79% (active) | -24.9% (active)
21 | CN1CCN(C(=S)SCCCCOc2cc(=O)oc3ccccc23)CC1 | 55.6% | 81.3% | 96.7% | 100% | 78.6% | 86.8% | 98.1% | 85.4%
22 | O=C(CCCCCCN1CC(=O)N2[C@H](c3ccc(Cl)cc3)c3[nH]c4ccccc4c3C[C@@H]2C1=O)NO | 25.9% | 74.7% | 43.2% | 35.4% | 48% | 24.7% | 82.3% | 80.3%
23 | CNC(=O)c1cc(Oc2cccc3nc(NC(=O)Nc4cc(C(F)(F)F)ccc4Cl)ccc23)ccn1 | 78.1% | 85% | 74.1% | 112% | 85% | 60.1% | 115% | 96.7%
24 | CN1CCN(CCOc2ccc(-c3cnc4c(-c5ccc(F)cc5)cnn4c3)cc2)CC1 | 52.7% | 82.8% | -34.3% (active) | -86.9% (active) | 41% | 14.5% | 71.6% | 9.72% (active)
25 | COc1ccc(Oc2nc(Nc3ccc(N4CCOCC4)cc3)ncc2NC(=O)Nc2cc(OC)cc(OC)c2)cc1 | 48.8% | 12.5% | 6.76% (active) | 19.6% | 41.7% | -55.5% (active) | 9.48% (active) | 24%
26 | CCOc1c(OC)cc2c(c1O)C(=O)N[C@@H]1[C@@H](O)[C@@H](O)[C@H](O)C[C@@H]21 | 92.8% | 99.6% | 108% | 107% | 92.1% | 104% | 102% | 104%
27 | O=C(/C=C(O)/C=C/c1cccc2[nH]ccc12)/C=C/c1cccc2[nH]ccc12 | 65% | 76.4% | -2.09% (active) | 50.5% | 16.5% | 46.3% | 102% | 95.3%
28 | O=C(Oc1ccc(CCl)cc1)c1ccccc1 | -35.1% (active) | -97.9% (active) | -88.7% (active) | -49% (active) | -58.2% (active) | -84.7% (active) | -75% (active) | -79.1% (active)
29 | O=C(Cc1ccccc1)Nc1cccc(N=Cc2ccccc2O)c1 | 91.8% | 115% | 97.8% | 109% | 94.4% | 108% | 106% | 98.1%
30 | COc1ccc(/C=C/C(=O)c2cc3c(N)c(C(=O)Nc4cccc(Cl)c4C)sc3nc2C)cc1 | 38.9% | -19% (active) | -28.2% (active) | 13.2% | 7.78% (active) | 5.3% (active) | 1.15% (active) | 7.8% (active)
